# Results as given in PubChem BioAssay (EPA / NIEHS).
# “And” between values parts separate entries of the source, which are not always exact repeats. Equal values may be shown once. Inconclusive results are not listed. A structure can be active in one record and inactive in another. The source made the active and inactive calls. The calls were made as follows, unless noted: active = hit-call score of the fitted dose curve at least 0.9, where 1 is the maximum; inactive = score below 0.9.
# Assays:
# [1] = ACEA_ER_80hr: ACEA Biosciences xCELLigence Real-Time Cell Analysis on Estrogen Receptor Agonism for Proliferation (AID 2282667; active = hit-call score of the fitted dose curve at least 0.9, where 1 is the maximum); conditions: T47D proliferation, impedance (xCELLigence), 80 h
# Outline: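 Estrogen-driven proliferation is captured as electrode impedance in T47D cells 80 h after compound addition. Test articles ran at 8 concentrations, 1:4 dilutions from 100 uM final, in two replicate plates.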
# [2] = APR_HepG2_CellCycleArrest_24hr: Apredica 24-hour HepG2 Assay for Cell Cycle Arrest (AID 2282905); conditions: imaging, actives raise or lower the signal;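 also: cell cycle arrest scored as ratio of 2N to 4N nuclear DNA content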
# Outline: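 Step one: dose HepG2 with test compounds, 0.39–200 uM, 0.5% DMSO, 24 hr. Step two: fix, permeabilize, stain nuclei with Hoechst 33342. Step three: image six fields per well at 20x, quantify DNA content, fit bidirectionally relative to DMSO.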
# [3] = APR_HepG2_NuclearSize_24hr: Apredica 24-hour HepG2 Assay for Nuclear Size (AID 2282907); conditions: high-content imaging, actives raise or lower the signal
# Outline: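 After fixation and permeabilization, 24-hr-treated HepG2 cells were stained with Hoechst 33342 and imaged on an ArrayScan (20x). Doses spanned 0.39–200 uM in duplicate. Nuclear diameter changes in either direction were fitted relative to 0.5% DMSO controls.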
# [4] = APR_HepG2_CellLoss_24hr: Apredica 24-hour HepG2 Assay for Cell Loss (AID 2282908); conditions: high-content imaging;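 as to AC50: fit in both directions so a hit may be cell loss or gain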
# Outline: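 Duplicate wells received compound at ten concentrations (0.39–200 uM; final DMSO 0.5% v/v). After fixation with formaldehyde, nuclei stained with Hoechst 33342 were imaged at 20x. Loss or gain of cell count was fitted relative to DMSO controls.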
# [5] = APR_HepG2_MicrotubuleCSK_24hr: Apredica 24-hour HepG2 Assay for Microtubule CSK Stabilty (AID 2282909); conditions: HepG2 microtubule cytoskeleton imaging, actives raise or lower the signal
# Outline: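 Microtubule stability is scored from tubulin immunofluorescence in fixed HepG2 cells imaged at 20x. Cells receive ten compound concentrations up to 200 uM for 24 h; taxol and DMSO serve as positive and negative controls.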
# [6] = APR_HepG2_MitoticArrest_24hr: Apredica 24-hour HepG2 Assay for Mitotic Arrest (AID 2282910); conditions: high-content imaging, actives raise or lower the signal
# Outline: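 Treatment lasted 24 hr in the human HepG2 line at 0.39–200 uM, solvent held at 0.5% DMSO. Fixed cells were stained with Hoechst 33342 and anti-phospho-histone H3, imaged at 20x, and analysed by gain- or loss-of-signal fitting against DMSO.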
# [7] = APR_HepG2_MitoMembPot_24hr: Apredica 24-hour HepG2 Assay for Mitochondrial Membrane Potential (AID 2282911); conditions: imaging, actives raise or lower the signal
# Outline: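 Mitochondrial dye uptake (MitoTracker Red CMXRos, 250 nM, 30 min pre-fixation) in HepG2 after 24 hr compound exposure, 0.39–200 uM; ArrayScan images at 20x, activity fitted in both directions relative to DMSO.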
# [8] = APR_HepG2_MitoMass_24hr: Apredica 24-hour HepG2 Assay for Mitochondrial Mass (AID 2282912); conditions: high-content imaging, actives raise or lower the signal
# Outline: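 Readout: fluorescence of MitoTracker Red CMXRos (250 nM, added 30 min pre-fixation) in fixed HepG2 cells imaged by HCS. Exposure lasted 24 hr at 0.39–200 uM; increases and decreases were both fitted relative to DMSO.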
# [9] = APR_HepG2_p53Act_24hr: Apredica 24-hour HepG2 Assay for p53 Activation (AID 2282913); conditions: high-content imaging, actives raise or lower the signal;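 also: p53 protein immunofluorescence averaged per cell in HepG2 with Hoechst nuclei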
# Outline: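 Following 24 hr dosing of HepG2 at 0.39–200 uM, the cells undergo formaldehyde fixation, Triton permeabilization and multiplexed antibody labeling that includes p53 (Cy5). Signal from the imaging is referenced to DMSO solvent controls.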
# [10] = APR_HepG2_CellCycleArrest_72hr: Apredica 72-hour HepG2 Assay for Cell Cycle Arrest (AID 2282914); conditions: high-content imaging, actives raise or lower the signal
# Outline: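 Using multiplexed high-content imaging, HepG2 nuclei stained with Hoechst 33342 (2 ug/mL) were analysed for DNA content after fixation and permeabilization. Treatment lasted 72 hr across 0.39–200 uM in duplicate with final DMSO 0.5% v/v; DMSO served as negative control.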
# [11] = APR_HepG2_CellLoss_72hr: Apredica 72-hour HepG2 Assay for Cell Loss (AID 2282915); conditions: high-content imaging
# Outline: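 HepG2 cells were exposed for 72 hr to compounds at 0.39–200 uM (ten concentrations, duplicate) in 0.5% v/v final DMSO. Nuclei were stained with Hoechst 33342 after 3.7% formaldehyde fixation, imaged at 20x, and counted; fits bidirectional versus DMSO.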
# [12] = APR_HepG2_P-H2AX_72hr: Apredica 72-hour HepG2 Assay for H2AX Phosphorylation (AID 2282916); conditions: imaging, actives raise or lower the signal;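 also: phospho-histone H2A.x immunostain intensity per cell marking DNA damage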
# Outline: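 Phospho-H2A.x imaging endpoint in HepG2 after 72 hr compound exposure (0.39–200 uM, duplicate wells). Activity derived by bidirectional curve fitting with DMSO as baseline.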
# [13] = APR_HepG2_MitoMembPot_72hr: Apredica 72-hour HepG2 Assay for Mitochondrial Membrane Potential (AID 2282917); conditions: imaging, actives raise or lower the signal
# Outline: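 HepG2 cells exposed 72 h to compounds at 0.39–200 uM (0.5% v/v DMSO, duplicates); MitoTracker Red CMXRos 250 nM loaded 30 min before 3.7% formaldehyde fixation, imaged by HCS fluorescence. Bidirectional fit versus DMSO.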
# [14] = APR_HepG2_MitoticArrest_72hr: Apredica 72-hour HepG2 Assay for Mitotic Arrest (AID 2282918); conditions: high-content imaging, actives raise or lower the signal
# Outline: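 Using high-content imaging of fixed HepG2 cells, phospho-histone H3 signal was measured following a 72 hr incubation with ten-point compound dilutions up to 200 uM. DMSO served as the negative control and baseline for bidirectional curve fitting.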
# [15] = APR_HepG2_MicrotubuleCSK_72hr: Apredica 72-hour HepG2 Assay for Microtubule CSK Stabilty (AID 2282919); conditions: HepG2 microtubule cytoskeleton, high-content imaging, actives raise or lower the signal
# Outline: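 Ten-point dosing (0.39–200 uM, 0.5% DMSO) of HepG2 for 72 hr, with taxol as the cytoskeletal positive control. The cells were formaldehyde-fixed and then stained with alpha-tubulin/Cy5 and Hoechst. Imaging at 20x used a −2 um Z offset for tubulin.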
# [16] = APR_HepG2_P-H2AX_24hr: Apredica 24-hour HepG2 Assay for H2AX Phosphorylation (AID 2282920); conditions: high-content imaging, actives raise or lower the signal
# Outline: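 Human HepG2 liver cells, treated 24 hr with test chemicals (0.39–200 uM, final DMSO 0.5% v/v), are fixed and co-stained for phospho-H2A.x and c-Jun with Hoechst. Imaged intensity is fitted in both directions against DMSO controls.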
# [17] = APR_HepG2_StressKinase_72hr: Apredica 72-hour HepG2 Assay for Stress Kinase (AID 2282921); conditions: HepG2 stress kinase (phospho-c-Jun) imaging, actives raise or lower the signal
# Outline: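 Stress kinase signal reflects nuclear phospho-c-Jun staining in fixed, permeabilized cells exposed 72 h to compound at 0.39–200 uM; DMSO-normalized, fitted for increases or decreases.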
# [18] = APR_HepG2_StressKinase_24hr: Apredica 24-hour HepG2 Assay for Stress Kinase (AID 2282922); conditions: HepG2 stress kinase (phospho-c-Jun) imaging, actives raise or lower the signal
# Outline: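 After 24 hr compound treatment (up to 200 uM, final DMSO 0.5% v/v), HepG2 cells are fixed and multiplex-labeled; phospho-c-Jun intensity is captured by high-content fluorescence imaging and analyzed relative to DMSO.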
# [19] = APR_HepG2_p53Act_72hr: Apredica 72-hour HepG2 Assay for p53 Activation (AID 2282923); conditions: high-content imaging, actives raise or lower the signal;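 also: average cellular p53 protein immunofluorescence intensity in HepG2 cells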
# Outline: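 Fixed-cell p53 staining (sheep primary, Cy5 secondary) measured by fluorescence imaging following 72 hr treatment at 0.39–200 uM in 0.5% DMSO; DMSO served as negative control and baseline.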
# [20] = APR_HepG2_MitoMass_72hr: Apredica 72-hour HepG2 Assay for Mitochondrial Mass (AID 2282924); conditions: high-content imaging, actives raise or lower the signal;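 also: MitoTracker Red CMXRos stain intensity per cell imaged as mitochondrial mass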
# Outline: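 Steps: treat HepG2 72 hr (0.39–200 uM, duplicate wells); load MitoTracker Red CMXRos, 250 nM, 30 min; fix with 3.7% formaldehyde, permeabilise with 0.5% Triton X-100; capture images, nuclei via Hoechst 33342; fit bidirectionally against DMSO.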
smiles,measurement,setting,value
C=C(C)C(=O)OCCN(C)C,outcome,[1],inactive
C=C/C(C)=C/C/C=C(\C)CCC=C(C)C,outcome,[1],inactive
CC/C=C\CCOC(C)OCC (centres undefined),outcome,[1],inactive
OCCN1CCOCC1,outcome,[1],inactive
Nc1ccc(O)c(N)c1,outcome,[1],inactive
O=C(c1ccc(OCCN2CCCCC2)cc1)c1c(-c2ccc(O)cc2)sc2cc(O)ccc12,outcome,[2],inactive
same,outcome,[3],inactive
same,outcome,[4],inactive
same,outcome,[5],inactive
same,outcome,[6],inactive
same,outcome,[7],inactive
same,outcome,[8],inactive
same,outcome,[9],inactive
same,outcome,[10],inactive
same,outcome,[11],inactive
same,outcome,[12],inactive
same,outcome,[13],inactive
same,outcome,[14],inactive
same,outcome,[15],inactive
same,outcome,[16],inactive
same,outcome,[17],inactive
same,outcome,[18],inactive
same,outcome,[19],inactive
same,outcome,[20],inactive
C#C[C@]1(O)CC[C@H]2[C@@H]3CCc4cc(O)ccc4[C@H]3CC[C@@]21C,AC50,[2],36.8 µM (active)
same,outcome,[3],inactive
same,AC50,[4],24.3 µM (active)
same,outcome,[5],inactive
same,AC50,[6],10.9 µM (active)
same,outcome,[7],inactive
same,outcome,[8],inactive
same,AC50,[9],87.5 µM (active)
same,AC50,[10],27.9 µM (active)
same,AC50,[11],34.6 µM (active)
same,AC50,[12],70.6 µM (active)
same,outcome,[13],inactive
same,AC50,[14],58.1 µM (active)
same,outcome,[15],inactive
same,AC50,[16],83.4 µM (active)
same,outcome,[17],inactive
same,outcome,[18],inactive
same,AC50,[19],28.5 µM (active)
same,outcome,[20],inactive
CCCC[N+](C)(CCCC)CCCC,outcome,[1],inactive
O=S1(=O)CC(Cl)(Cl)C(Cl)(Cl)C1,outcome,[1],inactive
CC/C(=C(\c1ccccc1)c1ccc(OCCN(C)C)cc1)c1ccccc1,outcome,[2],inactive
same,outcome,[3],inactive
same,AC50,[4],14.5 µM (active) and 17.8 µM (active)
same,AC50,[5],35.4 µM (active) and 44.5 µM (active)
same,AC50,[6],7.3 µM (active) and 6.94 µM (active)
same,AC50,[7],39.2 µM (active) and 24.9 µM (active)
same,AC50,[8],6.38 µM (active) and 7.4 µM (active)
same,AC50,[9],16.1 µM (active) and 11.3 µM (active)
same,AC50,[10],29.4 µM (active)
same,outcome,[10],inactive
same,AC50,[11],13.3 µM (active) and 17.4 µM (active)
same,AC50,[12],53.9 µM (active) and 59 µM (active)
same,AC50,[13],30.7 µM (active)
same,outcome,[13],inactive
same,AC50,[14],9.78 µM (active) and 3.59 µM (active)
same,outcome,[15],inactive
same,AC50,[16],11.6 µM (active) and 19.7 µM (active)
same,AC50,[17],63.4 µM (active) and 100 µM (active)
same,AC50,[18],32.1 µM (active)
same,outcome,[18],inactive
same,AC50,[19],6.04 µM (active)
same,outcome,[19],inactive
same,AC50,[20],152 µM (active)
same,outcome,[20],inactive
CCCCCCOc1ccc(O)cc1,outcome,[1],inactive
C=C(C)CCCC(C)CCO (centres undefined),outcome,[1],inactive
O=c1cc[nH]cc1,outcome,[1],inactive
CCCCCCCCCOS(=O)(=O)O,outcome,[1],inactive
C[C@]12CC[C@@H]3c4ccc(O)cc4CC[C@H]3[C@@H]1CC[C@@H]2O,outcome,[2],inactive
same,outcome,[3],inactive
same,AC50,[4],18.7 µM (active)
same,AC50,[5],32.4 µM (active)
same,AC50,[6],22.6 µM (active)
same,outcome,[7],inactive
same,outcome,[8],inactive
same,AC50,[9],25.1 µM (active)
same,outcome,[10],inactive
same,AC50,[11],28.6 µM (active)
same,AC50,[12],30.7 µM (active)
same,outcome,[13],inactive
same,AC50,[14],32.8 µM (active)
same,outcome,[15],inactive
same,AC50,[16],24.5 µM (active)
same,outcome,[17],inactive
same,outcome,[18],inactive
same,AC50,[19],25.6 µM (active)
same,outcome,[20],inactive
FC(F)(F)c1ccc(Cl)c(Cl)c1,outcome,[1],inactive
C=C1CC/C=C(\C)CC[C@@H]2[C@@H]1CC2(C)C,outcome,[1],inactive
CC1(C)CC(=O)CC(C)(C)N1,outcome,[1],inactive
CCCO,outcome,[1],inactive
CC1=CC(=O)[C@H]2C[C@@H]1C2(C)C,outcome,[1],inactive
CCCCCCCCOS(=O)(=O)O,outcome,[1],inactive
Nc1ccc(N)c([N+](=O)[O-])c1,outcome,[1],inactive
CCOC(=O)COC(=O)c1ccccc1C(=O)OCC,outcome,[1],inactive
Brc1cc(Br)cc(Br)c1,outcome,[1],inactive
CC(=O)c1cccnc1,outcome,[1],inactive
[Cl][Dy]([Cl])[Cl],AC50,[1],43 nM (active)
CCOCC(C)O (centres undefined),outcome,[1],inactive
O=C1OCc2ccccc21,outcome,[1],inactive
CCCCN(CCCC)CCCCCCN(CCCC)CCCC,outcome,[1],inactive
CCn1cc(C(=O)O)c(=O)c2ccc(C)nc21,outcome,[1],inactive
CCCCCC#CC(=O)OC,outcome,[1],inactive
CCC(C)(CCCC(C)C)OC(C)=O (centres undefined),outcome,[1],inactive
NC(=O)c1c(Cl)cccc1Cl,AC50,[1],168 nM (active)
CN1CCc2cccc3c2[C@H]1Cc1ccc(O)c(O)c1-3,outcome,[1],inactive
CCCCCC(=O)O[C@]1(C(C)=O)CC[C@H]2[C@@H]3CCC4=CC(=O)CC[C@]4(C)[C@H]3CC[C@@]21C,AC50,[1],5.01 nM (active)
CC1=CC[C@@H](C(C)(C)O)CC1,outcome,[1],inactive
CC(C)CCOC(=O)CC(C)C,outcome,[1],inactive
